# Results taken from ChEMBL document CHEMBL1961873, “Compounds: GSK PKIS; Assays: Nanosyn kinase panel” (2012).
# Columns and labels:
# [1] = target: Protein kinase C gamma type (Homo sapiens) (UniProt P05129); settings: at 1 µM;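 also: each value is an averaged percent inhibition of the enzyme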
# [2] = target: T1, Protein kinase C iota type (Homo sapiens) (UniProt P41743); settings: at 0.1 µM
# T1 sequence (whole entry): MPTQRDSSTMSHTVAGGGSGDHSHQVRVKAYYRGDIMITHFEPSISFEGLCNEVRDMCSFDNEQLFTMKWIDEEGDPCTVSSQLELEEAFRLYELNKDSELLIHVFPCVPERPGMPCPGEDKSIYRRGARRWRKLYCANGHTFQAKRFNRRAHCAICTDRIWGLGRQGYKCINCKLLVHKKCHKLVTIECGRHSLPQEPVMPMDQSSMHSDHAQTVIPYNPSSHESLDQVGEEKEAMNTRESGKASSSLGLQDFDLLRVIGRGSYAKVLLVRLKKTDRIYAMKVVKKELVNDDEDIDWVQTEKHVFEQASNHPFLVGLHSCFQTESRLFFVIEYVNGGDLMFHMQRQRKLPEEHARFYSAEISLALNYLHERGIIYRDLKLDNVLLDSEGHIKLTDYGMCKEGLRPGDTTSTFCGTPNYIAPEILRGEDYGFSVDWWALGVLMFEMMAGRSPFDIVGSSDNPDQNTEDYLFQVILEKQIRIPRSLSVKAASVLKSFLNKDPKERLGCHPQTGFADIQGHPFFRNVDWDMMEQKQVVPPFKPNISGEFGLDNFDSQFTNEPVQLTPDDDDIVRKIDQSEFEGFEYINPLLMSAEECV
# [3] = target: T1, Protein kinase C iota type (Homo sapiens); settings: at 1 µM
# [4] = target: Protein kinase C theta type (Homo sapiens) (UniProt Q04759); settings: at 0.1 µM
# Sequence of Protein kinase C theta type (Homo sapiens) (Q04759 whole entry, looked up): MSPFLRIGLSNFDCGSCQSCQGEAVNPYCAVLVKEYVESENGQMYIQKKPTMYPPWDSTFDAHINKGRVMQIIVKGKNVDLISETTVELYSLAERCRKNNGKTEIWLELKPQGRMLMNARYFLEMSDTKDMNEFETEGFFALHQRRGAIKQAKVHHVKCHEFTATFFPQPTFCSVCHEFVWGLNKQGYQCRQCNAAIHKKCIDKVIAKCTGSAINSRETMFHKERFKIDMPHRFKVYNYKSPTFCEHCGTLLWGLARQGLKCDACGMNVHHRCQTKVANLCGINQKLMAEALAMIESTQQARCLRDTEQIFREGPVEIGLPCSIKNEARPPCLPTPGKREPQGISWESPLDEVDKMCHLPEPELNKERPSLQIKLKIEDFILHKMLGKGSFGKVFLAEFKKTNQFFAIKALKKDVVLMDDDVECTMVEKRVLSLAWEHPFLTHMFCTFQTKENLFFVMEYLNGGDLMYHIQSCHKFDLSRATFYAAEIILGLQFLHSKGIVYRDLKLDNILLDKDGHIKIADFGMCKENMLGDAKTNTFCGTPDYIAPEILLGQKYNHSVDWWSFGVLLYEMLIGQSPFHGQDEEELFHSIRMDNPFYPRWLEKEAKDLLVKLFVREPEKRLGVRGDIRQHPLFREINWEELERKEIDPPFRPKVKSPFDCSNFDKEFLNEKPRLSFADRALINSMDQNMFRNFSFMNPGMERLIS
# [5] = target: Protein kinase C theta type (Homo sapiens) (UniProt Q04759); settings: at 1 µM
# [6] = target: Protein kinase C beta type (Homo sapiens) (UniProt P05771); settings: at 0.1 µM
# Sequence of Protein kinase C beta type (Homo sapiens) (P05771 2-671 limits assumed): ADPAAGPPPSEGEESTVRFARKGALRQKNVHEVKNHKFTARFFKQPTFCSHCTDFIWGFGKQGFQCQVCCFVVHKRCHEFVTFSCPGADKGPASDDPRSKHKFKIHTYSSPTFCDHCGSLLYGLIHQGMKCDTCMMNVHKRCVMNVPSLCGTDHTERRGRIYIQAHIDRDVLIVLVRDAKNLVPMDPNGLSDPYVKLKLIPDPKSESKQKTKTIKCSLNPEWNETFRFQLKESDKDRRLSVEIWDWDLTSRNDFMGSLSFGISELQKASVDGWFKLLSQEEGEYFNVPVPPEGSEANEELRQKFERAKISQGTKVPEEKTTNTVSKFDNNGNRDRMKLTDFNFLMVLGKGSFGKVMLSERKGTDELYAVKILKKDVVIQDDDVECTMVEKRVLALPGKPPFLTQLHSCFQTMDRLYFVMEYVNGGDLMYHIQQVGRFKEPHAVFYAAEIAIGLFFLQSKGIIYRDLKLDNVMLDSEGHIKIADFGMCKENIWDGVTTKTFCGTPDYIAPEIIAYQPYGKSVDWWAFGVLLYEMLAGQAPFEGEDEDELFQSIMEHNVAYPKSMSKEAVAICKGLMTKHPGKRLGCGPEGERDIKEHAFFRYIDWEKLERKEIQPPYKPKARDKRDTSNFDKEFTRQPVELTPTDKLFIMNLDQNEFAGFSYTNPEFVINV
# [7] = target: Protein kinase C beta type (Homo sapiens) (UniProt P05771); settings: at 1 µM
# [8] = target: T2, Serine/threonine-protein kinase D1 (Homo sapiens) (UniProt Q15139); settings: at 0.1 µM
# T2 sequence (whole entry): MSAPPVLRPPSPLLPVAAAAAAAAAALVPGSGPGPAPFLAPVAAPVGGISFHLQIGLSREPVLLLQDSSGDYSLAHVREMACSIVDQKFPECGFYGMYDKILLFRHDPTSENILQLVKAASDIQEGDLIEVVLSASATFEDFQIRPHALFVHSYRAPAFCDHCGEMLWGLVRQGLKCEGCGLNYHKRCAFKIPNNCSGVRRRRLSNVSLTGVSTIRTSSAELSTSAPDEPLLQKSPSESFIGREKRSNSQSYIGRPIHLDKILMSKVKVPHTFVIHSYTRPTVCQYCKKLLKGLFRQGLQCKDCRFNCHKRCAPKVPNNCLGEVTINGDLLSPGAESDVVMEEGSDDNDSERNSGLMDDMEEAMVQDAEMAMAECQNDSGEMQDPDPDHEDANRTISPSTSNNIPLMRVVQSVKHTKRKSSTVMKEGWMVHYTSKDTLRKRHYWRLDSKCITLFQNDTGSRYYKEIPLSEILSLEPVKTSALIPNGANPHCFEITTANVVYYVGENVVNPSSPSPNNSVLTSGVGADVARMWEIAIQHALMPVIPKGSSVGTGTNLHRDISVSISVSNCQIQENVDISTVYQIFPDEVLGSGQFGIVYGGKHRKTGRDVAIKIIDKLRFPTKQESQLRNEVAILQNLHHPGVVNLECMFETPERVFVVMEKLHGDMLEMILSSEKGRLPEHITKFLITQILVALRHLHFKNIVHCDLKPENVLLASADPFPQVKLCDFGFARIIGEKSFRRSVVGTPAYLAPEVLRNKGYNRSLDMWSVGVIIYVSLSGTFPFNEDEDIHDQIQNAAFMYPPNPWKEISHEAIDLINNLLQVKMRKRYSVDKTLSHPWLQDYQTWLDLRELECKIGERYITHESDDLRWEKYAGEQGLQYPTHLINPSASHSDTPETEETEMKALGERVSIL
# [9] = target: T2, Serine/threonine-protein kinase D1 (Homo sapiens); settings: at 1 µM
# [10] = target: T3, Serine/threonine-protein kinase D2 (Homo sapiens) (UniProt Q9BZL6); settings: at 0.1 µM
# T3 sequence (whole entry): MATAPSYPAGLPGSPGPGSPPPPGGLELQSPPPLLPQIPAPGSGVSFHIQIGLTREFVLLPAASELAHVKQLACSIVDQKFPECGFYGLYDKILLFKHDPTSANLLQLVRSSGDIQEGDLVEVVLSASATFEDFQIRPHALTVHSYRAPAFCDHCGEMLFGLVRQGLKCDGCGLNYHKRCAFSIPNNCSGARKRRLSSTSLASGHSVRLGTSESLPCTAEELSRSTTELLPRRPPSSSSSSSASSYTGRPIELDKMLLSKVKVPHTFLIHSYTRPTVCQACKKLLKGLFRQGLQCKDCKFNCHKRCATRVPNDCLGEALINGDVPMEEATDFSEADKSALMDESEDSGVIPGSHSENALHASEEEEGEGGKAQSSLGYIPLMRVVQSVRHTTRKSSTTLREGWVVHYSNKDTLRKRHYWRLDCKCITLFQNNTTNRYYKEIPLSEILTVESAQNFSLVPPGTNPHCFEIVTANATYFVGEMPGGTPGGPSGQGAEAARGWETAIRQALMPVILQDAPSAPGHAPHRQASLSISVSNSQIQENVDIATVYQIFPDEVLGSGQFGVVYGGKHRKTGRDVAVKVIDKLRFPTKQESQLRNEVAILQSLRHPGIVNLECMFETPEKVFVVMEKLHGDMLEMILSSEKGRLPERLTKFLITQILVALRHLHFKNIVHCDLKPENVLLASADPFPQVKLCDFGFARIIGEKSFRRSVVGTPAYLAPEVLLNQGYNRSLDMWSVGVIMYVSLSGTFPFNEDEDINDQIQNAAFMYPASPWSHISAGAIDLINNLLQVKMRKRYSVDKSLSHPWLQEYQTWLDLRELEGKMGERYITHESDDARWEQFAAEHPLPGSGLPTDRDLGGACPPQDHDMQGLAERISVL
# [11] = target: T3, Serine/threonine-protein kinase D2 (Homo sapiens); settings: at 1 µM
# [12] = target: T4, Serine/threonine-protein kinase D3 (Homo sapiens) (UniProt O94806); settings: at 0.1 µM
# T4 sequence (whole entry): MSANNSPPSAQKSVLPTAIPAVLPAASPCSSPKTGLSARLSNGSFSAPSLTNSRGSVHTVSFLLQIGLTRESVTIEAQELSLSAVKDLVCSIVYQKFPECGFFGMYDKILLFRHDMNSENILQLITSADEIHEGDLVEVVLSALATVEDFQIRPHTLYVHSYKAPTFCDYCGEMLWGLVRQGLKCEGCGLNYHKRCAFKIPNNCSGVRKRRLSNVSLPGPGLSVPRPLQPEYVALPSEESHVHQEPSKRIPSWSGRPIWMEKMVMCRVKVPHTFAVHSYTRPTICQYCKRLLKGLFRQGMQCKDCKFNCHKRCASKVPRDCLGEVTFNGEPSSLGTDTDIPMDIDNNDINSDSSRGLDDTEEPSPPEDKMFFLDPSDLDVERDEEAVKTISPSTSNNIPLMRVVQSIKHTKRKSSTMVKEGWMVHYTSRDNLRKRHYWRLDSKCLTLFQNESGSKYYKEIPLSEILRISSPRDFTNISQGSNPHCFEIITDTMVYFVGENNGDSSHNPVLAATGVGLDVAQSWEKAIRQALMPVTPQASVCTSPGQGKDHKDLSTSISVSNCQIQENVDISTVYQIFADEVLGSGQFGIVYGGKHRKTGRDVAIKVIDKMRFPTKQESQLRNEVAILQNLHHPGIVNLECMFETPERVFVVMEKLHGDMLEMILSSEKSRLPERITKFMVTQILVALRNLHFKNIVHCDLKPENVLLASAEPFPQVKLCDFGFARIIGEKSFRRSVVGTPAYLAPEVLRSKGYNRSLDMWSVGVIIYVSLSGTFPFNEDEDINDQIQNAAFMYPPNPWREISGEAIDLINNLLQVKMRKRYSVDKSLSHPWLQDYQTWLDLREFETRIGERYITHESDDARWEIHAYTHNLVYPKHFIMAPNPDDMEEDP
# [13] = target: T4, Serine/threonine-protein kinase D3 (Homo sapiens); settings: at 1 µM
# [14] = target: T5, cGMP-dependent protein kinase 1 (Homo sapiens) (UniProt Q13976); settings: at 0.1 µM
# T5 sequence (whole entry): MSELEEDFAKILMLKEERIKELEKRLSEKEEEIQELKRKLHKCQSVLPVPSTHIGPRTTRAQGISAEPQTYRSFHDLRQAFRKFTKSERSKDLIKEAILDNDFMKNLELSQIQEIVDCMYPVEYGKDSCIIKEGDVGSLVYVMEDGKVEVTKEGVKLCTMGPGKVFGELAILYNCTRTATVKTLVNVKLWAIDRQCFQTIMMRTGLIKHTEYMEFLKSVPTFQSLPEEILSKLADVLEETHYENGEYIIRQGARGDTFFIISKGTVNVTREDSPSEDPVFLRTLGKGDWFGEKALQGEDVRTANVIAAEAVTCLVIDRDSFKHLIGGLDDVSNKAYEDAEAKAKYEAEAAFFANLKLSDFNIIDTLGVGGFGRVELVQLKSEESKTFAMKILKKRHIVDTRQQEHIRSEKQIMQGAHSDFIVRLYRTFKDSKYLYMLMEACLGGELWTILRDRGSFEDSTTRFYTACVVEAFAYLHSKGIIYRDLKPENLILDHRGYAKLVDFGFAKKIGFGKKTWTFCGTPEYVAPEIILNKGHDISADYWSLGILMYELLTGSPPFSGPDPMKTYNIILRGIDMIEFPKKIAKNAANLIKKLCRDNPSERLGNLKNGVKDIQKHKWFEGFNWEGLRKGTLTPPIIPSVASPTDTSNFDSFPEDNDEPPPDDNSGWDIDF
# [15] = target: T5, cGMP-dependent protein kinase 1 (Homo sapiens); settings: at 1 µM
# [16] = target: T6, cGMP-dependent protein kinase 2 (Homo sapiens) (UniProt Q13237); settings: at 0.1 µM
# T6 sequence (whole entry): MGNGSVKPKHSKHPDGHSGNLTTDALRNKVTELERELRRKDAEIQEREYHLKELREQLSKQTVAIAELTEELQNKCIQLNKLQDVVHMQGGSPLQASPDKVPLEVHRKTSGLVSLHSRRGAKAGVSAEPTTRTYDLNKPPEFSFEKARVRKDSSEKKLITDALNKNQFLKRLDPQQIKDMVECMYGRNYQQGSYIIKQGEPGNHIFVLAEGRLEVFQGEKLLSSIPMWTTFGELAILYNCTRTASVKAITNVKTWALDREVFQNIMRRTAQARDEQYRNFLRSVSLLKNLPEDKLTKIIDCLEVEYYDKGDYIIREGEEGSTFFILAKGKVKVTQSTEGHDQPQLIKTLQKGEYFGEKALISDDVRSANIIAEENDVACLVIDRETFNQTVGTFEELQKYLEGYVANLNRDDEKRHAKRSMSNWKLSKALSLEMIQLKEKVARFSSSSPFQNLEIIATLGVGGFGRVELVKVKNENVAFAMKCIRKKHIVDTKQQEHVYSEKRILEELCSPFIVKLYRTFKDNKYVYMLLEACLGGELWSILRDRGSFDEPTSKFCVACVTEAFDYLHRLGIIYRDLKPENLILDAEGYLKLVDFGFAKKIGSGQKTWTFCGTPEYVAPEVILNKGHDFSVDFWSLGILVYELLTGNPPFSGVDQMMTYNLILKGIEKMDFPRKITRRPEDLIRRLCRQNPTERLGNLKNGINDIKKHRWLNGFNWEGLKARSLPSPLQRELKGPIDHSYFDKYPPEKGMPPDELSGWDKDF
# [17] = target: T6, cGMP-dependent protein kinase 2 (Homo sapiens); settings: at 1 µM
# [18] = target: T7, cAMP-dependent protein kinase catalytic subunit PRKX (Homo sapiens) (UniProt P51817); settings: at 0.1 µM
# T7 sequence (whole entry): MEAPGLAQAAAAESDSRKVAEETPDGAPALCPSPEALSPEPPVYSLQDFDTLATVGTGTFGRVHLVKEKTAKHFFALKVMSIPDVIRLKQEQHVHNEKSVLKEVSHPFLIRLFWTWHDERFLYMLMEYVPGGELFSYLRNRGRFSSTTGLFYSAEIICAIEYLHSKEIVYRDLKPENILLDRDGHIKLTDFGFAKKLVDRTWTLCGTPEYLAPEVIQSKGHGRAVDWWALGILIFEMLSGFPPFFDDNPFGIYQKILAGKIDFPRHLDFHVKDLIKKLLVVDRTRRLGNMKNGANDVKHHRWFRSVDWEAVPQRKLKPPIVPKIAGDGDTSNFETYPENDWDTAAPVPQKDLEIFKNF
# [19] = target: T7, cAMP-dependent protein kinase catalytic subunit PRKX (Homo sapiens); settings: at 1 µM
# [20] = target: Rho-associated protein kinase 1 (Homo sapiens) (UniProt Q13464); settings: at 0.1 µM;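 also: values are mean percent inhibition of ROCK1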
# Sequence of Rho-associated protein kinase 1 (Homo sapiens) (Q13464 2-1354 limits assumed): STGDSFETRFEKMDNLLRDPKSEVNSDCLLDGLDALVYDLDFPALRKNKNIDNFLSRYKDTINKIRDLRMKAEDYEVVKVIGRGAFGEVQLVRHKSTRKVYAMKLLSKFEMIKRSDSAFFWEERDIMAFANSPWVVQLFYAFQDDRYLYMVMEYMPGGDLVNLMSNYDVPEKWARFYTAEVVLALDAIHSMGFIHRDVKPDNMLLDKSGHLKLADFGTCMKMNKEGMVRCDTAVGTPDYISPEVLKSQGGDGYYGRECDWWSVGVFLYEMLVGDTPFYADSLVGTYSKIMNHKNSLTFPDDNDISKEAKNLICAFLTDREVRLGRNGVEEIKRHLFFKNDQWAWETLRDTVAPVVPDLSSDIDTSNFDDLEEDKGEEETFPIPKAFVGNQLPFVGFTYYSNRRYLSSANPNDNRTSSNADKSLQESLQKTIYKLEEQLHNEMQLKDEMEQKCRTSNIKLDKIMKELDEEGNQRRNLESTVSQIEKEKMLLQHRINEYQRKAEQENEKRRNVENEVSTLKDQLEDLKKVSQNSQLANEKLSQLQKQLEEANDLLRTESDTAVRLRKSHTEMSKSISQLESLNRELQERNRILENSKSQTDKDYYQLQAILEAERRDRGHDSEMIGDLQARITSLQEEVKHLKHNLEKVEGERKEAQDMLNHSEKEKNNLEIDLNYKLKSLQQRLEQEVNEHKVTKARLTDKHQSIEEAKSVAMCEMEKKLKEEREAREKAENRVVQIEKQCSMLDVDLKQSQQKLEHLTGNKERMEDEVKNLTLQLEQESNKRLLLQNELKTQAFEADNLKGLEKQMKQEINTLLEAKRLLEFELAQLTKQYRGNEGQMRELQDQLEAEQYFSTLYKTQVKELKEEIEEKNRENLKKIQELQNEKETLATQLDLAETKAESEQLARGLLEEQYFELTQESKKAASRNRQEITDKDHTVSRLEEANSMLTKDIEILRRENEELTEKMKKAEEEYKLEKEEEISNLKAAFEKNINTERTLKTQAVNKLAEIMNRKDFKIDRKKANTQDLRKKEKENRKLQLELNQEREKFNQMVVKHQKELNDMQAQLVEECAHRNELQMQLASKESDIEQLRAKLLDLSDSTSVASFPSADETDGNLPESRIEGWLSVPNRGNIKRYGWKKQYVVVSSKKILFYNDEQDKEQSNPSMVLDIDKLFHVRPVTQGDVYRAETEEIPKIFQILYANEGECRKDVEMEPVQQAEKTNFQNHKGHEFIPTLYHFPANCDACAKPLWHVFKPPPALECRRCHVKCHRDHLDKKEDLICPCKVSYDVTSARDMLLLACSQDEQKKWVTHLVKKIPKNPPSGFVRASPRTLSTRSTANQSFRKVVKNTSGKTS
smiles,measurement,setting,value
CN(c1ccc(NC(=O)Nc2c(Cl)cccc2Cl)cc1)c1ccnc(Nc2cccc(CS(C)(=O)=O)c2)n1,inhibition,[1],6.65%
same,inhibition,[2],1.27%
same,inhibition,[3],1.5%
same,inhibition,[4],2.22%
same,inhibition,[5],3.24%
same,inhibition,[6],0.41%
same,inhibition,[7],3.24%
same,inhibition,[8],2.4%
same,inhibition,[9],1.18%
same,inhibition,[10],0.57%
same,inhibition,[11],2%
same,inhibition,[12],1.3%
same,inhibition,[13],0.38%
same,inhibition,[14],3.11%
same,inhibition,[15],3.77%
same,inhibition,[16],1.9%
same,inhibition,[17],3.22%
same,inhibition,[18],1.96%
same,inhibition,[19],3.64%
same,inhibition,[20],0.85%
